# ATXN viability – reduces viability in counter-screen for ATXN expression inhibitors; 400,000 compounds, 0.49% hits; AID 651635; S2 cells (HEK-293 line with an ATXN2-luciferase reporter) viability, CellTiter-Fluor protease fluorescence, 24 h; Potency, µM (titrated, usually from 56.7 µM), hits mostly cytotoxic; also: nearly all actives have a fitted effect of over 40% in size
# TGFb inhibitor – blocks TGF-b signaling | HepG2 CAGA-GFP TGF-b/SMAD3 reporter, GFP fluorescence, 18 h; TGF-beta stimulated, 500 pg/mL final | Potency, µM (titrated, usually from 46.1 µM), most hits filed as inhibitors | 410,000 compounds, 1.2% hits; also: nearly all actives have a fitted effect of over 65% in size
#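 First, reporter cells (HEPG2 CAGA-GFP) rested 2 h at 37 degrees C. Next, compounds were pinned in and TGF-beta added to 500 pg/mL final. After 18 h, GFP was imaged per cell and summed per well.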
# ATXN2 expr inh – inhibitors of ATXN2 expression | HEK-293 ATXN2-luciferase reporter, luminescence, 24 h | Potency, µM (highest dose often 57 µM), usual class: inhibitors | AID 1745845 | 360,000 compounds, 0.72% hits; also: nearly all actives have a fitted effect of over 55% in size
#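 qHTS (up to 57 uM final) was run with 24 h compound exposure of reporter cells at 37 °C. Each well was multiplexed: SteadyGlo luminescence measured ATXN2-luciferase expression after a fluorogenic Gly-Phe-AFC viability readout (25 uM final).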
# DRD3 antagonist – blocks the human D3 dopamine receptor. D3R cells, DiscoveRx beta-arrestin luminescence, antagonist mode; active compounds read low. P35462. 360,000 compounds, 2.5% hits. max response, negative = inhibition, %; in the data active = max response below about -50%; inconclusive = no clear call, values can overlap the other calls
# Target sequence (P35462 whole entry, looked up): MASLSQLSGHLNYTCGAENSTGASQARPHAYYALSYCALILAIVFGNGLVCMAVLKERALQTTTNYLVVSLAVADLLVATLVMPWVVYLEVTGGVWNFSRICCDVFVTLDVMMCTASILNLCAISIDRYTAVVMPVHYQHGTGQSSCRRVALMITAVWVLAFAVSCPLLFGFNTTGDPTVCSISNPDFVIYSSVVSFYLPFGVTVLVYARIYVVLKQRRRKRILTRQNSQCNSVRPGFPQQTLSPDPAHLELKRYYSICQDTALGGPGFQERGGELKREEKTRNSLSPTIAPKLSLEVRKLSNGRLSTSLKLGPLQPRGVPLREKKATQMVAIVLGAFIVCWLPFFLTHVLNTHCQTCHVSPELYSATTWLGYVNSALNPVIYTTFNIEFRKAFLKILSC
#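 Cells plated overnight at 1500 cells/well, then exposed to library compounds with dopamine controls for 90 minutes at 37 degrees C. DiscoveRx reagent added for 30–60 minutes at room temperature; luminescence read, quantitative HTS format.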
# D3 ag – D3 dopamine receptor (human) agonism | D3R DiscoveRx beta-arrestin cells, luminescence, 90 min | max activation, % | 410,000 compounds, 0.58% hits | AID 652048; in the data active = max activation above about 30%
#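 Cells at 1500/well, incubated overnight, then treated with pinned compounds (dopamine as control) for 90 min at 37 degrees C. DiscoveRx reagent added for 30 - 60 minutes at room temperature; luminescence read.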
# HepG2 tox-1 – HepG2 cytotoxicity, counter-screen for TGF-b inhibitors | HepG2 CAGA-GFP viability, ATP luminescence, 18 h | Potency, µM (series often up to 46.1 µM), actives largely listed as cytotoxic | 410,000 compounds, 0.76% hits | AID 588856
#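 CellTiter-Glo luminescence gave cytotoxicity after 18 hours at 37 degrees C. The cells were HepG2 CAGA-GFP in 1% FBS DMEM, stimulated with 500 pg/mL TGF-beta after compound addition. %Activity was normalised to no-cell wells (complete cell-killing) and DMSO (no toxicity), and curves were fitted and classified.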
# TGFb CAGA inh – confirmation of TGF-b signaling inhibitors in HepG2 reporter cells; HepG2 CAGA-GFP TGF-b reporter, GFP fluorescence, 18 h; cells stimulated with TGF-beta, 500 pg/mL; 1,600 compounds, 63% hits; shares compounds with TGFb inhibitor; Potency, µM (top dose mostly 46.1 µM), usual class: inhibitors; also: nearly all actives have a fitted effect of over 65% in size
# HepG2 tox-2 – counter-screen for TGF-b inhibitors: cytotoxicity in HepG2 cells | shares compounds with TGFb inhibitor | HepG2 CAGA-GFP viability, ATP luminescence, 18 h; cells stimulated with TGF-beta, 500 pg/mL | Potency, µM (top dose mostly 46.1 µM), usual class: inhibitors | 1,600 compounds, 27% hits; also: nearly all actives have a fitted effect of over 70% in size
# CCL64 TGFb inh – blocks TGF-b signaling in CCL64 reporter cells | Potency, µM (titrated, usually from 46.1 µM), actives largely listed as inhibitors | 1,600 compounds, 41% hits | CCL64 CAGA-GFP reporter, TGF-b stimulated, GFP fluorescence, 18 h | AID 720536 | shares compounds with TGFb inhibitor; also: nearly all actives have a fitted effect of over 65% in size
# COP TGFb inh – validation of TGF-b inhibitors in HepG2 COP promoter reporter | shares compounds with TGFb inhibitor | HepG2 COP-GFP TGF-b reporter, GFP fluorescence, 18 h; cells stimulated by added recombinant TGF-beta | Potency, µM (titrated, usually from 46.1 µM), actives largely listed as inhibitors | 1,600 compounds, 3% hits | AID 720537; also: nearly all actives have a fitted effect of over 70% in size
# Numbers stand for hits; 0 = inactive; ? = inconclusive; - = not tested or not shown; [ ] = remark or other dose. Rows were chosen to be rich in hits. Some 4.8% of all compounds tested hit in one or more screens of this group. Unless noted, calls follow the shape of the dose curve; as a rule, active = well fitted curve in the direction sought with a large enough effect; inconclusive = small, poorly fitted or top-dose-only effect, or another doubt; inactive = no such curve, though single readings can be large; an effect the other way counts as inactive or inconclusive.
SMILES,ATXN viability,TGFb inhibitor,ATXN2 expr inh,DRD3 antagonist,D3 ag,HepG2 tox-1,TGFb CAGA inh,HepG2 tox-2,CCL64 TGFb inh,COP TGFb inh
CC(=O)Nc1ccccc1-c1nc(CNC(=O)c2ccc(-n3cccn3)cc2)c(C)o1,0,-,-,-,-,-,-,-,-,-
COc1ccc(C(NC(C)=O)c2cc(Cl)c3cccnc3c2O)cc1 (configuration not stated),0,7.1µM,4.5µM,?,0,0,?,?,13µM,0
COC(=O)c1ccc(Oc2nc(C)cc(Oc3ccccc3)n2)cc1,0,0,0,0,0,0,-,-,-,-
COc1ccc(-c2cc3nc(NCC4CCCCC4)n(C)c(=O)c3s2)cc1OC,?,10µM,?,0,37,0,?,?,?,0
O=C(Nc1cccc(Cl)c1)c1cnc2sc(N3CCCC3)nn2c1=O,-,-,-,-,0,0,-,-,-,-
Cc1cccc(NS(=O)(=O)c2ccc(C)c(C(=O)NC3CCN(Cc4ccccc4)CC3)c2)c1,-,10µM,-,?,0,0,?,0,?,0
COc1ccc(C2Nc3ccccc3C(=O)N2Cc2ccccc2)cc1COc1ccc([N+](=O)[O-])cc1 (configuration not stated),-,0,-,-,-,0,-,-,-,-
O=S(=O)(c1ccccc1F)N1CCN(Cc2cc3c(cc2Br)OCCO3)CC1,0,13µM,0,0,0,0,?,0,?,0
Cn1cc(-c2cnc3c(NC=O)cc(-c4cccc(C(F)(F)F)c4)cn23)cn1,0,11µM,0,0,0,0,23µM,0,?,0
O=c1c2oc3ccccc3c2n(Cc2cccc(F)c2)c(=O)n1Cc1ccco1,0,0,0,-,0,0,-,-,-,-
Cc1cc(C)c2c(n1)NCCC2,-,?,-,-,-,0,-,-,-,-
CN(C)S(=O)(=O)N1CCc2ccc(NC(=O)c3ccc(C(F)(F)F)cc3)cc2C1,0,?,0,0,0,0,0,?,0,0
Clc1cccc[n+]1CCCCCC[n+]1ccccc1Cl,-,0,-,-,-,0,-,-,-,-
COc1ccc(S(=O)(=O)Nc2ccc(O)c(Sc3ncn[nH]3)c2)cc1,0,0,0,0,0,0,-,-,-,-
CCOC(=O)c1[nH]c2ccccc2c1NC(=S)Nc1ccccc1,0,0,0,0,0,0,-,-,-,-
COC(=O)c1c(-c2cccs2)csc1NC(=O)c1ccc(OC)c(OC)c1,?,0,0,-,0,0,-,-,-,-
O=C(Nc1ccc(SC(F)F)cc1)c1cc(-c2ccc3c(c2)OCCO3)on1,0,?,0,-,0,0,-,-,-,-
Cc1ccc2onc(CC(=O)N3CCN(c4cc(Cl)ccc4C)CC3)c2c1,0,?,?,-,0,0,-,-,-,-
COC(=O)c1ccc2nc(-c3ccco3)c(Cc3cccc(F)c3)n2c1,0,14µM,0,0,0,0,21µM,0,?,0
NC(c1csc(NC(=O)Nc2cccc(Cl)c2)n1)c1ccccc1Cl (configuration not stated),?,10µM,?,0,0,0,18µM,?,?,0
O=c1c2ccccc2nc(/C=C/c2ccc([N+](=O)[O-])o2)n1CCCO,-,5.6µM,4.5µM,0,0,3.2µM,3.3µM,6.5µM,5.8µM,?
O=C1OCCN1C(=O)[C@H]1[C@H](c2ccc([N+](=O)[O-])cc2)C(c2cccc(Cl)c2)=NN1c1ccccc1,?,?,0,0,0,0,0,0,0,0
CC(=O)c1cccc(-c2cnc3c(NC=O)cc(-c4ccccc4F)cn23)c1,0,6.3µM,?,0,0,0,6.5µM,0,1.5µM,0
O=C(O)c1ccccc1NC(c1ccccc1)c1ccc2cccnc2c1O (configuration not stated),?,8.9µM,?,-95,0,0,6.5µM,?,15µM,0
O=C(COc1ccccc1F)Nc1ccc2nc(SCC(=O)N3CCCC3)sc2c1,-,0,-,-,0,0,-,-,-,-
SMILES,ATXN viability,TGFb inhibitor,ATXN2 expr inh,DRD3 antagonist,D3 ag,HepG2 tox-1,TGFb CAGA inh,HepG2 tox-2,CCL64 TGFb inh,COP TGFb inh
FC(F)Oc1ccc(-c2csc(=Nc3cccnc3)n2CC2CCCO2)cc1 (configuration not stated),0,?,0,0,0,0,0,0,0,0
COc1cccc(/C=C2/CCC(CN(C)C)C2=O)c1 (configuration not stated),-,2.5µM,13µM,-69,0,0,2.6µM,5.8µM,1.5µM,?
CN1CCN(Cc2cc(COCc3ccccc3)c3cccnc3c2O)CC1,?,4.5µM,4µM,?,0,0,0,?,7.3µM,0
COc1ccc(C(=O)C(CCC(CNC(C)(C)C)C(=O)c2ccc(OC)cc2)CNC(C)(C)C)cc1 (configuration not stated),?,7.1µM,?,-55,0,0,?,18µM,4.1µM,?
CN(C)CC(C(=O)c1ccccc1)c1ccccc1 (configuration not stated),-,4µM,22µM,-51,0,8.9µM,5.2µM,10µM,3.3µM,?
O=C(Cc1csc(NC(=O)Nc2ccc(Cl)cc2)n1)NC1CCCC1,0,11µM,0,0,0,0,16µM,0,?,0
O=S(=O)(c1ccc2nc(SCc3ccc(Cl)cc3)[nH]c2c1)N1CCOCC1,0,10µM,0,0,0,0,12µM,0,?,0
COCCN(C)C(=O)c1cnn(-c2nccc(-c3cc(OC)ccc3OC)n2)c1C,0,-,-,-,-,-,-,-,-,-
Cc1ccc(CN=C(N)Nc2nc(C)cc(C)n2)cc1,0,16µM,0,0,0,0,15µM,?,?,0
O=C(Cn1c(=O)oc2cc(S(=O)(=O)NC3CCCC3)ccc21)Nc1ccc(F)c(F)c1,0,?,0,-,0,0,-,-,-,-
CCC1=NN(C(=O)Cc2ccc([N+](=O)[O-])cc2)C(O)(C(F)(F)F)C1 (configuration not stated),0,0,0,0,0,0,-,-,-,-
O=C(Nc1cccc(S(=O)(=O)Nc2ccccc2Cl)c1)c1ccc(Cl)nc1,0,13µM,0,0,0,0,8.2µM,0,0,0
